A short description of assay [1]: CCTE_Shafer_MEA_acute_interburst_interval_mean: CCTE's Neural Acute Assay for Mean Interburst Interval, Shafer Lab (AID 2284016).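 Further: percent change of mean interburst interval versus each well's own pre-dose baseline; curves fitted for decrease in interburst interval relative to DMSO.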 The procedure, abridged:
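Rat cortical cultures, DIV 13/15; 20 min equilibration, 40 min baseline, compound 0.03-40 uM, 40 min re-recording, 37 C. Spikes detected at 8x rms noise (300-5000 Hz band-pass). Endpoint: % change in interburst interval, fitted in loss direction vs DMSO.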

Assay [2] in a line: CCTE_Shafer_MEA_acute_burst_percentage_mean: CCTE's Neural Acute Assay for Percentage of Spikes in a Burst, Shafer Lab (AID 2284017).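 On AC50: curve fitted for loss of signal so potency reflects decreased burst percentage.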 In short, it runs like this: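 Rat cortical cultures, DIV 13/15, 37 C. Spikes detected at 8x rms noise (300-5000 Hz band-pass). Burst spikes/total spikes averaged across electrodes per well; % change post- vs pre-treatment (40 min each), loss-of-signal fit vs DMSO.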

A short description of assay [3]: CCTE_Shafer_MEA_acute_burst_percentage_std: CCTE's Neural Acute Assay for Standard Deviation of Burst Percentage, Shafer Lab (AID 2284018).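 Further: fitted in the negative direction so actives lower burst percentage SD.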 In short, it runs like this: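 Value is percent change from baseline in the across-electrode SD of spikes-in-bursts percentage, wells with >/= 10 active electrodes. Acute 40-min exposure to 0.03-40 uM on DIV 13 or 15 rat cortical cultures, recorded at 37 C after 40-min baseline.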

Assay [4] can be described thus: CCTE_Shafer_MEA_acute_per_network_burst_spike_number_mean: CCTE's Neural Acute Assay for Average Number of Spikes in a Network Burst, Shafer Lab (AID 2284019). In short, it runs like this:
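Percent change from baseline in mean spikes per network burst, spikes detected at 8x rms noise. Each compound at 0.03-40 uM in at least three wells of rat cortical cultures, recorded 40 min before and 40 min during exposure.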

Assay [5] in a line: CCTE_Shafer_MEA_acute_per_network_burst_spike_number_std: CCTE's Neural Acute Assay for Standard Deviation of Number of Spikes in a Network Burst, Shafer Lab (AID 2284020).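 Further: fitted for decrease in spike-number SD versus DMSO so actives lower it.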 In short, it runs like this:
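Endpoint: percent change from 40 min baseline in standard deviation of spikes per network burst, after 40 min compound exposure (0.03-40 uM, 37 C). Cortical rat neurons on MEA at DIV 13 or 15; spikes detected at 8x rms noise, 300-5000 Hz band-pass.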

The nature of assay [6]: CCTE_Shafer_MEA_acute_per_network_burst_electrodes_number_mean: CCTE's Neural Acute Assay for Mean Number of Electrodes in a Network Burst, Shafer Lab (AID 2284021).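 Further: curves fitted for decreases only so hits reduce electrodes per burst.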 The procedure, abridged: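 Readout: % change in mean electrodes active per network burst, post- vs pre-treatment, each well. Spikes detected at 8x rms noise after 300-5000 Hz band-pass; rat cortical cultures, DIV 13/15, compounds 0.03-40 uM, DMSO baseline.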

The nature of assay [7]: CCTE_Shafer_MEA_acute_network_burst_percentage: CCTE's Neural Acute Assay for Percentage of Network Bursts, Shafer Lab (AID 2284022).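 Further: curves fitted for loss so actives lower network burst percentage.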 The procedure, abridged:
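Rat cortical cultures, DIV 13/15; 20 min equilibration, 40 min baseline, compound 0.03-40 uM, 40 min recording, 37 C. Spikes: 300-5000 Hz band-pass, threshold 8x rms noise. Readout: % change in network-burst spike fraction; loss direction vs DMSO.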

Assay [8] is described as follows: CCTE_Shafer_MEA_acute_cross_correlation_area: CCTE's Neural Acute Assay for Area of Cross Correlation, Shafer Lab (AID 2284024).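 Further: rat primary cortical neuron networks on 48-well MEA at DIV 13 or 15 with 40 min exposure; area under pooled inter-electrode spike cross-correlation near zero lag as percent change from own baseline; curves fitted for loss of cross-correlation area so actives lower synchrony.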 The procedure, abridged:
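Rat cortical cultures, DIV 13/15, MEA; spikes detected at 8x rms noise (300-5000 Hz band-pass). Compound 0.03-40 uM, ≥3 wells each. Readout: % change in pooled inter-electrode cross-correlation area vs own baseline; DMSO negative control.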

The nature of assay [9]: CCTE_Shafer_MEA_acute_cross_correlation_HWHM: CCTE's Neural Acute Assay for Cross Correlation at Half Width at Half Maximum, Shafer Lab (AID 2284026).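 Further: percent change per well from pre-dose baseline in spike cross-correlogram half width; hits are a decrease in cross-correlogram half width relative to DMSO.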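 On outcome: spontaneous network firing of rat primary cortical neurons on multiwell microelectrode arrays.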 The procedure, abridged:
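Read-out: half width at half maximum of action-potential cross-correlogram, percent change versus pre-treatment baseline, fitted in loss direction against DMSO. Rat cortical cultures, DIV 13 or 15, dosed 0.03-40 uM, 40-min recordings at 37 C.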

Assay [10] can be described thus: CCTE_Shafer_MEA_acute_synchrony_index: CCTE's Neural Acute Assay for Synchrony, Shafer Lab (AID 2284027).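 Further: network synchrony index of spontaneous spiking in primary rat cortical neurons on MEAs; fitted for loss of signal so actives lower synchrony relative to DMSO.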 The procedure, abridged:
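Rat cortical cultures, DIV 13/15; spikes detected at 8x rms noise, 300-5000 Hz band-pass. Compound 0.03-40 uM, ≥3 wells; 40-min pre- and post-exposure recordings, 37 C. Readout: % change in synchrony index; loss-of-signal fit vs DMSO.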

Assay [11] can be described thus: CCTE_Shafer_MEA_acute_LDH: CCTE's Lactate Dehydrogenase Assay for Cytotoxicity in the Neural Acute Assay, Shafer Lab (AID 2284086; active means hit-call score of the fitted dose curve at least 0.9, where 1 is the maximum;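 further: active means LDH release rises above DMSO vehicle level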). In short, it runs like this: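 LDH absorbance at 490 nm in medium taken right after 40-min compound exposure; rat primary cortical neuron networks on MEA plates, days post-plating 13 or 15. Increase over DMSO baseline scored as cytotoxicity.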

Assay [12] is described as follows: ATG_Sox_CIS: Attagene CIS-FACTORIAL HepG2 Assay for human SRY-box transcription factor (SOX) (AID 2282960). To be noted: HepG2 Attagene cis-factorial SOX reporter, mRNA; actives raise or lower the signal. The procedure, abridged: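 HepG2 cells transiently transfected with multiple cis-regulated reporter units, then dosed for 24 h. Reporter mRNA quantified by RT-PCR, fluorescent labelling, HpaI digestion and capillary electrophoresis; bidirectional fit versus DMSO.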

The target in assay [13] is Glucocorticoid receptor (Homo sapiens) (UniProt P04150). The experiment in a line: ATG_GR_TRANS: Attagene TRANS-FACTORIAL HepG2 Assay for human Glucocorticoid Receptor (GR) (AID 2282978; active means hit-call score of the fitted dose curve at least 0.9, where 1 is the maximum;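 further: activators score as hits since higher reporter transcript over DMSO is fitted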). To be noted: HepG2 Attagene TRANS GR reporter, mRNA transcription. In short, it runs like this:
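HepG2 cells transiently transfected with GAL4-UAS reporter units and exogenous GR-Gal4 chimera, dosed 24 h. Reporter mRNA by RT-PCR, FAM labeling, HpaI digest and capillary electrophoresis; gain-of-signal fit versus DMSO.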

Assay [14] in a line: ATG_NF_kB_CIS: Attagene CIS-FACTORIAL HepG2 Assay for human Nuclear Factor Kappa B (NF-kB) (AID 2282991). Particulars: HepG2 Attagene cis-factorial NF-kB reporter mRNA; actives raise or lower the signal. The procedure, abridged: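 HepG2 cells transfected with cis-promoter-driven reporter units, so endogenous transcription factor activity is measured. Reporter mRNA quantified 24 h after dosing by RT-PCR and capillary electrophoresis, with bidirectional fitting against DMSO.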

In assay [15] the target is human Thyroid Receptor alpha (THRa1), THRA (gene 7067) (UniProt P10827). Briefly: ATG_THRa1_TRANS: Attagene TRANS-FACTORIAL HepG2 Assay for human Thyroid Receptor alpha (THRa1) (AID 2283014; active means hit-call score of the fitted dose curve at least 0.9, where 1 is the maximum). The procedure, abridged:
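Transient HepG2 transfection, NR-Gal4 chimera driving GAL4-UAS reporters; 24 h compound exposure; total RNA, oligo(dT) RT, PCR, fluorescent primer extension, capillary electrophoresis. Upward direction vs DMSO control.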

Assay [16] can be described thus: ATG_RORE_CIS: Attagene CIS-FACTORIAL HepG2 Assay for human RAR-related Orphan Receptor Element (RORE) (AID 2282959). Particulars: HepG2 Attagene cis-factorial RORE reporter, mRNA; actives raise or lower the signal. In short, it runs like this:
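HepG2 cells carrying transiently transfected cis-regulated reporter units; RORE-driven reporter mRNA quantified 24 h post-dosing by RT-PCR, 6-FAM primer extension, HpaI digestion and capillary electrophoresis. Bidirectional fit versus DMSO.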

The target in assay [17] is human RAR-related Orphan Receptor beta (RORb), RORB (gene 6096) (UniProt Q92753). The experiment in a line: ATG_RORb_TRANS: Attagene TRANS-FACTORIAL HepG2 Assay for human RAR-related Orphan Receptor beta (RORb) (AID 2283010; active means hit-call score of the fitted dose curve at least 0.9, where 1 is the maximum). The procedure, abridged:
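HepG2, transient MRTU transfection (GAL4-UAS reporters, exogenous NR-Gal4 chimeras); 24 h compound exposure; total RNA → RT-PCR → 6-FAM primer extension → HpaI digest → CE fluorescence. Positive direction vs DMSO baseline.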

Assay [18] can be described thus: ATG_VDRE_CIS: Attagene CIS-FACTORIAL HepG2 Assay for human Vitamin D Receptor Element (VDRE) (AID 2282968). To be noted: HepG2 VDRE cis-reporter transcription, actives raise or lower the signal. The procedure, abridged: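 Measures endogenous factor activity through cis-element-driven reporter transcripts in transiently transfected HepG2. Cells are treated 24 h; reporter mRNA is quantified by RT-PCR and capillary electrophoresis; fitting is bidirectional.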

The target of assay [19] is Oxysterols receptor LXR-alpha (Homo sapiens) (UniProt Q13133). The experiment in a line: ATG_LXRa_TRANS: Attagene TRANS-FACTORIAL HepG2 Assay for human Liver X Receptor alpha (LXRa) (AID 2282980; active means hit-call score of the fitted dose curve at least 0.9, where 1 is the maximum). To be noted: HepG2 Attagene TRANS reporter, LXRa transactivation. The procedure, abridged: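 Read-out: reporter transcript levels by RT-PCR plus capillary electrophoresis, fluorescence intensity. Transiently transfected HepG2, exogenous NR-GAL4 chimera, GAL4-UAS reporters; 24 h compound exposure. Activity = increase over DMSO negative control.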
Chain of Oxysterols receptor LXR-alpha (Homo sapiens) (Q13133 whole entry, looked up, the tested form may be a part): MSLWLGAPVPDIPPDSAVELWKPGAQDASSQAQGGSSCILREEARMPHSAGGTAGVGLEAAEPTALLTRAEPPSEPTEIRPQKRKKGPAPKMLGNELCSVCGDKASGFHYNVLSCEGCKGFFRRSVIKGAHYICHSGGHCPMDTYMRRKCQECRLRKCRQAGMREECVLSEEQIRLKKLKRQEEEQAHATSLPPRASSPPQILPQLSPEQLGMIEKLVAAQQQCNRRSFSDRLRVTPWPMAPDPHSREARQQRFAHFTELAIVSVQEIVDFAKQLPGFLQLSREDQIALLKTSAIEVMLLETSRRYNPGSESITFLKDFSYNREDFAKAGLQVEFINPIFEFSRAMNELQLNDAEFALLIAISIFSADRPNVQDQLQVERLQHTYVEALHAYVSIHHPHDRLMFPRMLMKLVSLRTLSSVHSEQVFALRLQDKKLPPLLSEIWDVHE

Assay [20] has as its target human Peroxisome Proliferator-activated Receptor delta (PPARd), PPARD (gene 5467) (UniProt Q03181). The experiment in a line: ATG_PPARd_TRANS: Attagene TRANS-FACTORIAL HepG2 Assay for human Peroxisome Proliferator-activated Receptor delta (PPARd) (AID 2283002; active means hit-call score of the fitted dose curve at least 0.9, where 1 is the maximum). The procedure, abridged: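 Transient HepG2 transfection (multiple GAL4-UAS RTUs, chimeric receptor-Gal4); 24 h dosing; total RNA → oligo(dT) RT → PCR → 6-FAM primer extension → HpaI cut → CE. Positive direction vs DMSO.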

We go through 14 molecules from PubChem BioAssay (EPA / NIEHS).

By AC50 is commonly meant the concentration giving half of the maximal activity seen.

Records with an inconclusive call do not appear. Active and inactive are the calls of the source. How the source made its calls, unless noted: active means hit-call score of the fitted dose curve at least 0.9, where 1 is the maximum; inactive means score below 0.9.

Chain of human Thyroid Receptor alpha (THRa1), THRA (gene 7067) (P10827 whole entry, looked up, the tested form may be a part): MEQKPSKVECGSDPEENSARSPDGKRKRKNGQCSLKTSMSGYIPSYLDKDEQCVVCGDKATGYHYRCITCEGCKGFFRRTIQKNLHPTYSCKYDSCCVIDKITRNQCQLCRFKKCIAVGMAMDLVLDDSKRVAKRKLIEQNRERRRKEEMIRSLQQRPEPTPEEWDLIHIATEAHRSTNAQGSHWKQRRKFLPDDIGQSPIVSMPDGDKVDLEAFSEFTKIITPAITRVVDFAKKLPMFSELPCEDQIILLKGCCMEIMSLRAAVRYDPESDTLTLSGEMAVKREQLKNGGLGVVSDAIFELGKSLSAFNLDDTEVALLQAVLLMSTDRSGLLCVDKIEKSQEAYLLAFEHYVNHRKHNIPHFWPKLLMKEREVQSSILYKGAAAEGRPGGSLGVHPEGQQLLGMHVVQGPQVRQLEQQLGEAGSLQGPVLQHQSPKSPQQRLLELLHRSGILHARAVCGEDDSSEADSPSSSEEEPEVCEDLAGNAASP
Chain of human Peroxisome Proliferator-activated Receptor delta (PPARd), PPARD (gene 5467) (Q03181 whole entry, looked up, the tested form may be a part): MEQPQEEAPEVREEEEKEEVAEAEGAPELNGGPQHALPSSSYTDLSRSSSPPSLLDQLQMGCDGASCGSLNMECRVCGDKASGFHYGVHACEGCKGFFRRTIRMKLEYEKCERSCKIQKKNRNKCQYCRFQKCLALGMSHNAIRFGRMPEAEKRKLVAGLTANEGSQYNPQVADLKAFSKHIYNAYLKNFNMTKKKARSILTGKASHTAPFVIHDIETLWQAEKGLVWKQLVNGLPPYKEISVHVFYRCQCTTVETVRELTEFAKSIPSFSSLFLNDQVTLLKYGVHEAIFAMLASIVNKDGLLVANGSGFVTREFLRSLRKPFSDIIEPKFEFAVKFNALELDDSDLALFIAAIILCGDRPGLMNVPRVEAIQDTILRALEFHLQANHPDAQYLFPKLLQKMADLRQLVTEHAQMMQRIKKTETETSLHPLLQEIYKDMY
Chain of Glucocorticoid receptor (Homo sapiens) (P04150 whole entry, looked up, the tested form may be a part): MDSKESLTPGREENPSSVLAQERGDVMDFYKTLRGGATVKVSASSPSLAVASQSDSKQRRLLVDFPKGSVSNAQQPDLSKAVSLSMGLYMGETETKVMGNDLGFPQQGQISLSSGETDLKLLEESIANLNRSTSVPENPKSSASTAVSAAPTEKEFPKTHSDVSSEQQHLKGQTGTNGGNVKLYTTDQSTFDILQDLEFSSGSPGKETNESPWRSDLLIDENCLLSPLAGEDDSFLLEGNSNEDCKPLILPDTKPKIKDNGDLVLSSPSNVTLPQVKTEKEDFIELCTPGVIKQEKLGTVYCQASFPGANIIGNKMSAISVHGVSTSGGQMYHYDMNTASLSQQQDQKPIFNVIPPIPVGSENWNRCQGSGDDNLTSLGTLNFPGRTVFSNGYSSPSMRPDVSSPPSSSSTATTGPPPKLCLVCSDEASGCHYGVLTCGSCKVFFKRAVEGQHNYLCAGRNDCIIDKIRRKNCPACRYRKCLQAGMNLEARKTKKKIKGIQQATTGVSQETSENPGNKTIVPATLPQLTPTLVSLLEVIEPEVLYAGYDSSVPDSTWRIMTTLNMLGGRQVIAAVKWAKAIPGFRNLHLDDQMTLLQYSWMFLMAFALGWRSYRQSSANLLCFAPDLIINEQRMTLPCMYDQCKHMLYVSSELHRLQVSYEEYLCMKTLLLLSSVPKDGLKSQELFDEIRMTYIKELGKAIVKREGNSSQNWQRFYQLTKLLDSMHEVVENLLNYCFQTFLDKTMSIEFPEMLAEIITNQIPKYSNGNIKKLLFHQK
Chain of human RAR-related Orphan Receptor beta (RORb), RORB (gene 6096) (Q92753 whole entry, looked up, the tested form may be a part): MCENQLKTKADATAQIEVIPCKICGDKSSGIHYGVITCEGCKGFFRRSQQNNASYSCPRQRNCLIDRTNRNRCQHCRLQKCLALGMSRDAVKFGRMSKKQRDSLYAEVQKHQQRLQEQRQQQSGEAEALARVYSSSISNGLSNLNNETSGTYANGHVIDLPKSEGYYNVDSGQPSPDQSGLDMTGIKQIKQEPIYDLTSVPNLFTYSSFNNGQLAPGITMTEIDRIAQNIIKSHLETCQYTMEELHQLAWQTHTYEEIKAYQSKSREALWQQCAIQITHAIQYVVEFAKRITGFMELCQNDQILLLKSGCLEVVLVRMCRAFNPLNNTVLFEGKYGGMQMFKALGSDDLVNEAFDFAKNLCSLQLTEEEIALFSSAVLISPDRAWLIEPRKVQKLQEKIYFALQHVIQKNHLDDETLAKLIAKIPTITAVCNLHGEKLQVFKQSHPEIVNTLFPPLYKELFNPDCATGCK

As for `CC(C)C1OCCN1CCOC(=O)NCCCCCCNC(=O)OCCN1CCOC1C(C)C` (stereo unspecified), the outcome in assay [1], in assay [2], in [3], in assay [4], in [5] and in assay [6] was inactive. The call in assay [7], in [8], in [9], in assay [10] and in assay [11] was inactive.

Take `C=CC(C)(CCC=C(C)C)OC(=O)c1ccccc1` (stereo unspecified): the molecule was called inactive in assay [12], in assay [13], in assay [14] and in assay [15].

For `CC(C)CC(=O)CC(C)C`, the molecule was classed as inactive in assay [16], in assay [12], in assay [14] and in [17].

On to `CCCCCCOC(=O)CCCCCCCC(=O)OCCCCCC`, for which the outcome in assay [12], in assay [18], in assay [13], in assay [19], in [14] and in assay [20] was inactive. For the same molecule, the outcome in assay [15] was inactive.

In the case of `Cc1c(C(N)=O)cc([N+](=O)[O-])cc1[N+](=O)[O-]`, the outcome in assay [1], in assay [2], in assay [3], in assay [4], in [5] and in assay [6] was inactive. The molecule was called inactive in assay [7], in assay [8], in [9], in assay [10] and in assay [11].

On to `COc1cccc(OC)c1C(=O)O`, for which the result in assay [19] was inactive.

Take `CCO[Si](OCC)(OCC)c1ccccc1`: the molecule was called inactive in assay [16], in assay [13] and in [15].

In the case of `COc1c2occc2cc2ccc(=O)oc12`, the call in [16], in [20], in assay [17] and in assay [15] was inactive. Moreover, in [18], the AC50 was 53.7 µM (active).

Turning to `COc1ccc2ccccc2c1`, the molecule was called inactive in [16], in assay [12], in [13], in [19] and in assay [15].

Take `CC[N+](CC)(CC(=O)Nc1c(C)cccc1C)Cc1ccccc1`: the call in assay [16], in [12], in [19] and in [17] was inactive.

In the case of `C=CCOCC(CC)(CO)COCC=C`, the molecule was classed as inactive in assay [16], in [12], in assay [18], in assay [14], in assay [20] and in assay [15].

For the molecule `C1CN(CCOCCN2CCOCC2)CCO1`, the call in [1], in assay [2], in assay [3], in assay [4], in [5] and in [6] was inactive. Further, the outcome in assay [7], in assay [8], in assay [10] and in assay [11] was inactive. Also, in assay [9], the AC50 is 0.003 µM (active).

Regarding `CC/C=C\CCO`, the molecule was called inactive in [16], in [13] and in assay [17].

As for `CNCCC(Oc1ccc(C(F)(F)F)cc1)c1ccccc1` (stereo unspecified), the molecule was called inactive in assay [1], in [4], in assay [5], in assay [6], in assay [7] and in assay [8]. Besides, in [11], the molecule was classed as inactive. For the same molecule, the half-maximal activity concentration (AC50) is 7.59 µM (active) in [2], 5.91 µM (active) in [3], 7.68 µM (active) in [9] and 6.04 µM (active) in [10].
